Test results from PubChem BioAssay (Tox21).
Values joined by “and” are separate entries in the source; they are usually repeats but may differ in a detail not shown here. Equal values may be shown once. Results filed as inconclusive are left out. The source holds several records for some structures; these can differ, active in one and inactive in another. Active and inactive are the calls of the source. Unless noted, calls follow the shape of the dose curve; as a rule, active = well fitted curve in the direction sought with a large enough effect in the repeat runs; inconclusive = weak or mixed curves; inactive = no such curve, though single readings can be large; an effect the other way counts as inactive or inconclusive.

How the values were obtained:
[1] = target: Thyrotropin receptor (Homo sapiens) (UniProt P16473); assay: qHTS assay to identify small molecule agonists of the thyroid stimulating hormone receptor (TSHR) signaling pathway (AID 1224843; calls by dose curve; also: nearly all actives have a fitted effect of over 45% in size); settings: TSHR-HEK293 cells, cAMP HTRF, agonist mode, 30 min; series mostly up to 92.4 µM
How it was run: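 Compounds are titrated over 15 concentrations, in triplicate, onto TSHR-HEK293 cells seeded at 800/well. Plates sit 30 min at room temperature before cAMP-d2 and anti-cAMP cryptate are added; signal is read after a further hour.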

[2] = qHTS assay to identify small molecule agonists of the hypoxia (HIF-1) signaling pathway - cell viability counter screen (AID 1224844; calls by dose curve; also: nearly all actives have a fitted effect of over 50% in size; also: potency is read from the fitted curve at half-maximal effect); settings: HRE-bla ME-180 viability, CellTiter-Glo luminescence, 17 h; series mostly up to 76.8 µM
How it was run: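 Viability counter screen: HRE-bla ME-180 cells plated 5 hrs before compound addition, treated 17 hrs at 37C and 5% CO2, then CellTiter-Glo added after the FRET reporter read; luminescence after 30 min.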

[3] = qHTS assay to identify small molecule agonists of H2AX (AID 1224845; active = well fitted activation curve with a large enough effect in the signal ratio in the repeat runs, not every such curve was filed as active; the % refers to the signal ratio); settings: CHO-K1 phospho-H2AX Ser139 HTRF, 3 h; series mostly up to 154 µM
How it was run: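 Wild-type CHO-K1 cells plated overnight, then exposed 3 hr at 37C to compounds at 15 concentrations (0.76% DMSO). Lysed, then HTRF anti-pH2AX(S139)-cryptate/anti-H2AX-d2 detection after 24 hr at room temperature; emissions 665 and 620 nm.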

[4] = qHTS assay to identify small molecule agonists of the hypoxia (HIF-1) signaling pathway (AID 1224846; active = well fitted activation curve with a large enough effect in the signal ratio in the repeat runs, not every such curve was filed as active; the % refers to the signal ratio); settings: HRE-bla ME-180 cells, beta-lactamase ratio, 17 h; series mostly up to 76.8 µM
How it was run: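 Agonist mode reporter screen. ME-180 cells stably expressing bla under HRE control received test compounds in DMSO for 17 hrs (37C, 5% CO2), and beta-lactamase activity was then detected with the CCF4-AM FRET substrate.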

[5] = qHTS assay to identify small molecule antagonists of the estrogen related receptor (ERR) signaling pathway from Tox21 library (AID 1224848); settings: ERR reporter cell line, luciferase antagonist mode, 18 h; series mostly up to 92.4 µM; also: nearly all actives have a fitted effect of over 50% in size; also: potency is read from the fitted curve at half-maximal effect
How it was run: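 First, 2,000 ERR cells per well were plated and held 6 h at 37 C/5% CO2. Next, compounds in DMSO were pinned in and left 18 h at 37 C. Finally, ONE-Glo was added and luminescence read after 30 min at room temperature.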

[6] = qHTS assay to identify small molecule agonists of the estrogen related receptor (ERR) signaling pathway from Tox21 library (AID 1224849; calls by dose curve; also: nearly all actives have a fitted effect of over 15% in size); settings: ERR reporter cell line, ONE-Glo luciferase, 18 h
How it was run: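 Quantitative HTS in agonist format: NTP ERR cell line, compounds transferred in DMSO after 6 h plating, 18 h incubation at 37 C, ONE-Glo luminescence endpoint.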

[7] = qHTS RealTime-Glo MT Cell Viability Assay in HepG2 cells - 24 hour (AID 1224867); settings: RealTime-Glo luminescence; series mostly up to 76.8 µM; also: nearly all actives have a fitted effect of over 50% in size; also: potency is read from the fitted curve at half-maximal effect
How it was run: (§1)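 Cell number in HepG2 cultures estimated from NanoLuc luminescence generated by metabolic reduction of a prosubstrate by living cells. The homogeneous, nonlytic format allowed repeated reads at 0, 8, 16, 24, 32 and 40 h of compound exposure.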

[8] = qHTS RealTime-Glo MT Cell Viability Assay in HEK293 cells - 32 hour (AID 1224868); settings: RealTime-Glo luminescence; series mostly up to 76.8 µM; also: nearly all actives have a fitted effect of over 50% in size; also: potency is read from the fitted curve at half-maximal effect
How it was run: (§2)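 Homogeneous bioluminescent viability format in HEK293 cells (600 cells/well). Following 5 h at 37 C/5% CO2, 23 nL compound was pintooled; the signal was measured repeatedly during 40 h incubation.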

[9] = A CellTox Green Cytotoxicity Assay to monitor cytotoxicity in HEK293 cells - 0 hour (AID 1224869); settings: CellTox Green fluorescence; series mostly up to 76.8 µM; also: nearly all actives have a fitted effect of over 50% in size
How it was run: (§3)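 Dead-cell fluorescence measured kinetically: asymmetric cyanine dye, HEK293, 600 cells/well, 5 h settle, 23 nL cpd/DMSO, 37 C, reads 0–40 h every 8 h.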

[10] = A CellTox Green Cytotoxicity Assay to monitor cytotoxicity in HEK293 cells - 40 hour (AID 1224871); settings: CellTox Green fluorescence; series mostly up to 76.8 µM; also: nearly all actives have a fitted effect of over 45% in size; also: potency is read from the fitted curve at half-maximal effect
How it was run: as §3

[11] = qHTS RealTime-Glo MT Cell Viability Assay in HEK293 cells - 16 hour (AID 1224872); settings: RealTime-Glo luminescence; series mostly up to 76.8 µM; also: nearly all actives have a fitted effect of over 50% in size; also: potency is read from the fitted curve at half-maximal effect
How it was run: as §2

[12] = qHTS RealTime-Glo MT Cell Viability Assay in HepG2 cells - 8 hour (AID 1224873); settings: RealTime-Glo luminescence; series mostly up to 76.8 µM; also: nearly all actives have a fitted effect of over 55% in size
How it was run: (§4)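 HepG2 cells mixed with RealTime-Glo MT reagents (NanoLuc plus cell-permeant prosubstrate) were seeded at 600 cells/well, incubated 5 h at 37 C/5% CO2, then pinned with compounds in DMSO; nonlytic luminescence tracked viability during 40 h treatment.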

[13] = qHTS RealTime-Glo MT Cell Viability Assay in HEK293 cells - 40 hour (AID 1224874); settings: RealTime-Glo luminescence; max response: stronger effect = lower value; also: nearly all actives have a fitted effect of over 50% in size; also: potency is read from the fitted curve at half-maximal effect
How it was run: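 600 HEK293 cells per well, dispensed already mixed with RealTime-Glo MT reagents. Compound dosing came 5 h later. The same wells were read for luminescence at 0, 8, 16, 24, 32 and 40 h of exposure at 37 C.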

[14] = A CellTox Green Cytotoxicity Assay to monitor cytotoxicity in HEK293 cells - 24 hour (AID 1224875); settings: CellTox Green fluorescence; series mostly up to 76.8 µM; also: nearly all actives have a fitted effect of over 45% in size
How it was run: as §3

[15] = A CellTox Green Cytotoxicity Assay to monitor cytotoxicity in HepG2 cells - 16 hour (AID 1224876); settings: CellTox Green fluorescence; series mostly up to 76.8 µM; also: nearly all actives have a fitted effect of over 45% in size; also: potency is read from the fitted curve at half-maximal effect
How it was run: (§5)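 First, HepG2 cells (600/well) mixed with reagent were plated; second, after 5 h at 37 C they received compounds via pintool; third, fluorescence was measured at 0 h through 40 h at 8 h intervals.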

[16] = qHTS RealTime-Glo MT Cell Viability Assay in HepG2 cells - 32 hour (AID 1224877); settings: RealTime-Glo luminescence; series mostly up to 76.8 µM; also: nearly all actives have a fitted effect of over 55% in size; also: potency is read from the fitted curve at half-maximal effect
How it was run: as §1

[17] = A CellTox Green Cytotoxicity Assay to monitor cytotoxicity in HepG2 cells - 24 hour (AID 1224878); settings: CellTox Green fluorescence; series mostly up to 76.8 µM; also: nearly all actives have a fitted effect of over 45% in size; also: potency is read from the fitted curve at half-maximal effect
How it was run: as §5

[18] = A CellTox Green Cytotoxicity Assay to monitor cytotoxicity in HepG2 cells - 40 hour (AID 1224879); settings: CellTox Green fluorescence; series mostly up to 76.8 µM; also: nearly all actives have a fitted effect of over 40% in size; also: potency is read from the fitted curve at half-maximal effect
How it was run: as §5

[19] = qHTS assay to identify small molecule agonists of H2AX - cell viability counter screen (AID 1224847; calls by dose curve; also: top concentration of the series differs between compounds; nearly all actives have a fitted effect of over 30% in size); settings: CHO-K1 viability, CellTiter-Glo luminescence, 3 h; series mostly up to 154 µM
How it was run: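 Cytotoxicity counter screen in wild-type CHO-K1 cells: a 3 hr compound treatment at 37C across 15 concentrations, followed by CellTiter-Glo luminescence to gauge viable cells.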

[20] = qHTS RealTime-Glo MT Cell Viability Assay in HepG2 cells - 40 hour (AID 1224870); settings: RealTime-Glo luminescence; series mostly up to 76.8 µM; also: nearly all actives have a fitted effect of over 50% in size
How it was run: as §4
% is scaled to controls: 0 for no effect and ±100 for the full control effect.

Sequence of Thyrotropin receptor (Homo sapiens) (P16473 whole entry, looked up): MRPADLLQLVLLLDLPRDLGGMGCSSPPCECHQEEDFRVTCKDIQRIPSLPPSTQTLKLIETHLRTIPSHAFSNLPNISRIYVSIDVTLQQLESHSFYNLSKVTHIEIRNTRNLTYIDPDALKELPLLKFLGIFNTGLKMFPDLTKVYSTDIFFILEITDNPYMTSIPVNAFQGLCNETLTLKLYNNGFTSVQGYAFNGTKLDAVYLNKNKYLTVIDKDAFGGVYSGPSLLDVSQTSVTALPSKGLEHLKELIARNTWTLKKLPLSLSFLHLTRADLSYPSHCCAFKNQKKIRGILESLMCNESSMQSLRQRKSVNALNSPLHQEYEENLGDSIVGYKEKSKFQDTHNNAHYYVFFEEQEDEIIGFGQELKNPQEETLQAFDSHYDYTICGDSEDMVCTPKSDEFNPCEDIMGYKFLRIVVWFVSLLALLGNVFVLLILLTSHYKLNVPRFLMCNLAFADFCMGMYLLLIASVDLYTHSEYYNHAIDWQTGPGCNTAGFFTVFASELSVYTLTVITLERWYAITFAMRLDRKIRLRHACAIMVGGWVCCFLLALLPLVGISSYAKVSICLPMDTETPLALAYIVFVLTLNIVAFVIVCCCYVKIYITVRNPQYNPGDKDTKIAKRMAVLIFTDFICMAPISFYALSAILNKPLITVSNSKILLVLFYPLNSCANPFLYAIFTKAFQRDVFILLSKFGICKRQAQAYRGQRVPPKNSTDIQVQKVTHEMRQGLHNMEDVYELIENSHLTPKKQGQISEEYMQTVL

O=C1CN(/N=C/c2ccc([N+](=O)[O-])o2)C(=O)N1
active: Potency [5] 19.3 µM and 30.6 µM and 21.1 µM
inactive: outcome [1] | Potency [2] | outcome [3] | outcome [4] | activity change, positive = activation ([6]; at 42.5 µM (top of the series)) -52% | activity change, positive = activation ([6]; at 92.4 µM (top of the series)) -64.2% and -59.1% | Potency [7] | Potency [8] | outcome [9] | Potency [10] | Potency [11] | outcome [12] | max response [13] -21.3% and -17.7% | Potency [14] | Potency [15] | Potency [16] | Potency [17] | Potency [18]

c1ccc2[nH]ccc2c1
17.1 µM (active) and inactive: Potency [2]
inactive: outcome [1] | outcome [3] | outcome [4] | outcome [19] | activity change, positive = activation ([6]; at 42.5 µM (top of the series)) 11.1% | activity change, positive = activation ([6]; at 92.4 µM (top of the series)) -76.8% and 0.106% | outcome [9] | outcome [12] | max response [13] 8.38% and -1.27%
6.81 µM (active) and inactive: Potency [17]
2.15 µM (active) and inactive: Potency [8] | Potency [11]
5.41 µM (active) and inactive: Potency [18]
2.39 µM (active) and inactive: Potency [5]
active: Potency [13] 2.15 µM
4.82 µM (active) and inactive: Potency [10]
6.07 µM (active) and inactive: Potency [7]
3.83 µM (active) and inactive: Potency [16]
21.5 µM (active) and inactive: Potency [15]

CC1(C)[C@@H]2CC[C@@]1(C)C(=O)C2
inactive: outcome [1] | Potency [2] | outcome [3] | outcome [4] | Potency [5] | activity change, positive = activation ([6]; at 42.5 µM (top of the series)) 1.44% | activity change, positive = activation ([6]; at 92.4 µM (top of the series)) 5.63% and 2.83% | Potency [7] | Potency [8] | outcome [9] | Potency [20] | Potency [11] | outcome [12] | max response [13] 4.23% and 1.62% and -1.8% | Potency [14] | Potency [15] | Potency [16] | Potency [17] | Potency [18]
inactive and 7.56 µM (active): Potency [10]

CC(O)C(=O)O (stereo not drawn)
inactive: outcome [1] | Potency [2] | outcome [3] | outcome [4] | outcome [19] | Potency [7] | Potency [8] | outcome [9] | Potency [20] | Potency [10] | Potency [11] | outcome [12] | max response [13] 13.3% and 7.35% and 12.9% | Potency [14] | Potency [15] | Potency [16] | Potency [17] | Potency [18]

O=c1ccc2ccccc2o1
inactive: outcome [1] | Potency [2] | outcome [3] | outcome [4] | outcome [19] | Potency [7] | Potency [8] | outcome [9] | Potency [20] | Potency [10] | Potency [11] | outcome [12] | max response [13] -0.397% and 6.44% and 2.9% | Potency [14] | Potency [15] | Potency [16] | Potency [17] | Potency [18]

CCCCC(CC)COC(=O)/C=C/c1ccc(OC)cc1 (stereo not drawn)
inactive: outcome [1] | Potency [2] | outcome [3] | outcome [4] | Potency [5] | activity change, positive = activation ([6]; at 42.5 µM (top of the series)) -9.11% | activity change, positive = activation ([6]; at 92.4 µM (top of the series)) 7.09% and -5.92% | Potency [7] | Potency [8] | outcome [9] | Potency [20] | Potency [10] | Potency [11] | outcome [12] | max response [13] -5.76% and 7.72% and 2.19% | Potency [14] | Potency [15] | Potency [16] | Potency [17] | Potency [18]

CC(=O)Nc1nnc(S(N)(=O)=O)s1
inactive: outcome [1] | Potency [2] | outcome [3] | outcome [4] | outcome [19] | Potency [7] | Potency [8] | outcome [9] | Potency [20] | Potency [10] | Potency [11] | outcome [12] | max response [13] 3.91% and 1.75% and 9.79% | Potency [14] | Potency [15] | Potency [16] | Potency [17] | Potency [18]

NC(=O)c1ccccc1O
inactive: outcome [1] | Potency [2] | outcome [3] | outcome [4] | outcome [19] | Potency [7] | Potency [8] | outcome [9] | Potency [10] | Potency [11] | outcome [12] | max response [13] 0.307% and -0.424% and 11.5% | Potency [14] | Potency [15] | Potency [16] | Potency [17] | Potency [18]

NC(N)=O
inactive: outcome [1] | Potency [2] | outcome [3] | outcome [4] | outcome [19] | Potency [7] | Potency [8] | outcome [9] | Potency [20] | Potency [10] | Potency [11] | outcome [12] | max response [13] 7.94% and 4.18% and 0.0917% | Potency [14] | Potency [15] | Potency [16] | Potency [17] | Potency [18]

O=C(O)CCC(=O)O
inactive: outcome [1] | Potency [2] | outcome [3] | outcome [4] | outcome [19] | Potency [5] | activity change, positive = activation ([6]; at 42.5 µM (top of the series)) 5.73% | activity change, positive = activation ([6]; at 92.4 µM (top of the series)) 5.97% and 1.48% | Potency [7] | Potency [8] | outcome [9] | Potency [10] | Potency [11] | outcome [12] | max response [13] 9.17% and -2.49% and -2.75% | Potency [14] | Potency [15] | Potency [16] | Potency [17] | Potency [18]
